Assay outcomes deposited in PubChem BioAssay by The Scripps Research Institute Molecular Screening Center.
The list is not random: actives were taken first. Their share in the collection is about 3.4%.
MITF inh – MITF inhibitors, primary screen, biochemical, AlphaScreen, human; Microphthalmia-associated transcription factor (Homo sapiens), O75030; AlphaScreen MITF homodimerization, bead proximity signal; inhibition, % at 2.6 µM; 650,000 compounds, 0.91% hits; AID 1259374, 2018; in the data active means inhibition above about 50%
TEAD-YAP block – TEAD-YAP interaction inhibition, primary screen, TEAD-YAP interaction inhibitor project, luminescence, HEK-TIYL cells. TEAD-Gal4/YAP UAS-luciferase luminescence. inhibition, % at 9.12 µM. 640,000 compounds, 1.4% hits; in the data active means inhibition above about 32%
FBW7 act – FBW7 E3 ligase activators, primary screen, biochemical, AlphaScreen, human | F-box/WD repeat-containing protein 7 (Homo sapiens), Q969H0 | AlphaScreen FBW7–phospho-cyclin E peptide binding, activator screen | normalized activity (activation), % at 26.1 µM | 650,000 compounds, 0.13% hits; in the data active means normalized activity above about 1.9%;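 further: purified mutant Fbw7 with reduced substrate affinity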
Target sequence (Q969H0 whole entry, looked up): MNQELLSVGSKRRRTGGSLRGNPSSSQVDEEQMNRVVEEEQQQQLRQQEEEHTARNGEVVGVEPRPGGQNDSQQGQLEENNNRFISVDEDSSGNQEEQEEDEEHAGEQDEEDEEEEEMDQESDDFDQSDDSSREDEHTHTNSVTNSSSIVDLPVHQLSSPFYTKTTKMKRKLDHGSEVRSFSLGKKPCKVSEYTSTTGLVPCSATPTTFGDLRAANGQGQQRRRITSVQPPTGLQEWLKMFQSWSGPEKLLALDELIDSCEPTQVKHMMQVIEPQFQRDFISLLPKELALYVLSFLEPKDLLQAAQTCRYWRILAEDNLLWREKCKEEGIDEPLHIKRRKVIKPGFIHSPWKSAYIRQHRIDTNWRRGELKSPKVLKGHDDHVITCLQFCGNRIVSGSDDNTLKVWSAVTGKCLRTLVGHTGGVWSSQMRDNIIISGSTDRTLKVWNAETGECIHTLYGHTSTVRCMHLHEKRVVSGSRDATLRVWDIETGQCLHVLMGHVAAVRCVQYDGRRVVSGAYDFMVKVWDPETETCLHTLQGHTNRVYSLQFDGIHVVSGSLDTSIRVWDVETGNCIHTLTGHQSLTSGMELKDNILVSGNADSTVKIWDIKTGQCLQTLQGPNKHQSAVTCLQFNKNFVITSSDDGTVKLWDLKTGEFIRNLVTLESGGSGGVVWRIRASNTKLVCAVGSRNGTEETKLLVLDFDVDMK
GPR151 ag – activators of human GPR151, primary screen, cell-based, PathHunter beta-arrestin, luminescence; 650,000 compounds, 1% hits; activation, % at 11.2 µM; PathHunter beta-arrestin GPR151 cells; AID 1508602, 2020; in the data active means activation above about 4.9%
Numbers stand for hits; - = inactive; ! = repeats disagree.

SMILES	MITF inh	TEAD-YAP block	FBW7 act	GPR151 ag
COc1ccc(C(=O)N/N=C(\C)CC(=O)NCc2ccco2)cc1OC	-	35.1	-	-
CC(=O)c1ccc(C(=O)Nc2nc3c(s2)CCCC3)cc1	-	65	-	-
CCOc1ccc(-c2c3cc(O)c(=O)cc-3oc3cc(O)c(O)cc23)cc1	111	-	-	-
O=[N+]([O-])c1cccc(N/N=C/c2ccc([N+](=O)[O-])s2)c1	-	39	-	-
COc1ccccc1CNC(=O)CSc1nc2ccccc2n1S(=O)(=O)c1ccc(Cl)cc1	-	-	-	-
Nc1ncc([N+](=O)[O-])c(Oc2ccccc2F)n1	-	-	-	-
NC(=O)c1nc(-c2cccc(F)c2)nc2c1[nH]c(=O)n2-c1cccc(Cl)c1	-	-	-	-
O=C(CCCc1ccccc1)Nc1ccc(O)cc1C(=O)O	-	-	-	-
COc1ccc(-c2nccc(Nc3cc(OC)c(OC)c(OC)c3)n2)cn1	-	60	-	-
CC1=CC(C)C(COC(=O)CN2CCOCC2)C(C)C1 (stereo not given)	-	-	-	-
C[C@]12CCCCC1CCC1C2CC[C@]2(C)C(N)CCC12 (stereo not given in full)	-	-	-	-
O=S(=O)(NCc1ccccn1)c1ccc(-n2cccn2)cc1	-	-	-	-
CC(=O)Oc1ccc(-c2cnc3ccccc3n2)cc1	-	40.2	-	-
Cc1cccc(/C=N/NC(=O)c2ccc(F)cc2)n1	-	-	-	-
CC(=O)NCC(=O)N1CCC(Oc2ccc(C(=O)NCCc3ccccc3)cc2)CC1	-	33	-	-
O=C1CSC(c2ccc(F)c(F)c2)N1c1cccc(Cl)c1 (stereo not given)	-	-	-	-
CCOC(=O)c1ccccc1NC(=O)CSc1n[nH]c(N)n1	-	-	-	-
COC(=O)C1=CN(CCc2ccc(F)cc2)C=C(C(=O)OC)C1c1cccs1	-	-	-	-
Cc1cc(=O)[nH]c(NC2CCN(C(=O)N3c4ccccc4Sc4ccccc43)CC2)n1	-	56	-	-
COC(=O)c1cc(NC(=O)c2cccs2)c(=O)n2c(=O)c3c(C)c(C)sc3[nH]c12	-	-	-	-
Cc1c(-c2ccc(-c3ccccc3)cc2)[n+](CC(=O)c2ccccc2)c2ccccn12	-	56	-	-
O=C1N[C@@H](Cc2ccccc2)C(=O)N2CCN(Cc3ccc(Cl)cc3)C[C@H]12	-	-	2.1	-
O=C1CCCC2=C1C(c1cn[nH]c1-c1ccc(F)cc1)C1=C(CCCC1=O)O2	-	49	-	-
COc1ccc(-c2nc3ccc(C(N)=O)cc3s2)cc1	-	-	-	-
CCC(Nc1ccc(Br)cc1)C(=O)N/N=C/c1cc([N+](=O)[O-])ccc1O (stereo not given)	-	43	-	-
SMILES	MITF inh	TEAD-YAP block	FBW7 act	GPR151 ag
Cc1ccc(COc2ccc3c4c(c(=O)oc3c2)CCCC4)cc1	-	-	-	-
COc1cc(C(=O)N/N=C/c2cccc(Br)c2)cc(OC)c1OC	-	60	-	-
COc1ccc2c(c1)C(c1cccnc1)=NNC(c1ccco1)=N2	-	-	-	-
CCc1cccc(CC)c1N1C(=O)c2cccnc2C1=O	-	-	-	-
COCCOC(=O)c1[nH]c2c(c1C)C(=O)CC(c1ccc(Cl)cc1)C2 (stereo not given)	-	-	-	-
Cc1cccc(-c2nc3s/c(=C\c4ccco4)c(=O)n3n2)c1	-	-	-	-
Cc1cccc(C)c1OCC(=O)OCC(=O)Nc1ccc([N+](=O)[O-])cc1	-	-	-	-
COc1ccccc1C(=O)N/N=C/c1cc(Br)cc(OC)c1O	-	-	-	-
COc1cc(N=Cc2nc(-c3ccccc3Br)oc2O)c(C(=O)O)cc1OC	-	-	-	-
COc1cccc(Cn2ccn(-c3cccc(Cl)c3)c(=O)c2=O)c1	-	52.7	-	-
CCS(=O)(=O)N1CCN(Cc2ccc(OC)c(OC)c2OC)CC1	-	-	-	-
COc1ccccc1CCN1C(=O)CCC1CCNCc1ccccc1 (stereo not given)	-	-	-	-
c1ccc(CCNc2c3c(nc4ccccc24)CCC3)cc1	-	39	-	-
Cc1ccc(CC(=O)NCc2cccs2)cc1C	-	45	-	-
CCCNc1nc(Nc2ccc(-n3ccnc3)cc2)nc2c1ncn2-c1ccsc1	-	51	-	-
CCOc1cc(C2CC(=O)Nc3ccc4ccccc4c32)cc(Br)c1O (stereo not given)	-	36	-	-
CCC1Oc2ccc(C)cc2N(CC(=O)O)C1=O (stereo not given)	-	-	-	-
Cc1ccc(-c2nnc(Nc3ccccc3)c3ccccc23)cc1S(=O)(=O)N1CCOCC1	-	-	-	-
Cc1cccc(NC(=O)C2CCCN(S(=O)(=O)c3ccc4c(c3)oc(=O)n4C)C2)c1 (stereo not given)	-	-	-	-
COc1cc(N)c(-c2nc3ccccc3[nH]2)cc1OC	-	45.9	-	-
COc1cccc(NC(=O)CSc2nc3ccccc3c(=O)n2CCCC(=O)N2CCN(c3ccccc3)CC2)c1	-	-	-	-
CCC(Sc1nc2n[nH]c(C)c2c(=N)n1-c1cccc(Cl)c1)C(=O)N1CCCC1 (stereo not given)	-	49	-	-
O=C(c1cc(-c2cccc(O)c2)on1)N1CCOCC1	-	65	-	-
COC(=O)c1ccc(C)c(NS(=O)(=O)c2ccc(OC)c(Cl)c2)c1	-	41	-	-
COc1ccc(NC(=O)N(Cc2nnc3n2CCCCC3)c2cccc(OC)c2)cc1	-	-	-	-
SMILES	MITF inh	TEAD-YAP block	FBW7 act	GPR151 ag
O=C(c1ccc2c(=O)n(-c3ccccc3F)c(=S)[nH]c2c1)N1CCCCC1	-	33	-	-
CCOC(=O)c1ccc2c(c1)C1C=CCC1C(C(=O)O)N2 (stereo not given)	76	-	-	-
O=C(Nc1ccc(Cl)c(Cl)c1)c1cc2nc(-c3ccc(Cl)cc3)cc(C(F)(F)F)n2n1	-	-	-	-
O=Cc1cccc(-c2ccc(N3CCOCC3)nc2)c1	-	47	-	-
O=C(N/N=C/c1cccnc1)c1cc(Br)ccc1OCc1ccccc1	-	32.8	-	-
CCCOc1ccc(/C(O)=C2/C(=O)C(=O)N(CCN(C)C)C2c2ccc(F)cc2)c(C)c1 (stereo not given)	-	-	-	-
CC1=NN(c2cccc(C(=O)O)c2)C(=O)/C1=C\c1cc2c(cc1Cl)OCO2	61	-	-	-
OCCCNc1ccc2ncc(-c3ccccc3F)n2n1	-	56	-	-
COc1cc(C(C)=O)ccc1Oc1ncnc2c1cnn2-c1cc(Cl)ccc1C	-	-	-	-
NS(=O)(=O)c1ccc(CCNC(=O)COc2ccccc2)cc1	-	-	-	-
